The results in this text go back to PubChem BioAssay AID488841 (Sanford-Burnham Center for Chemical Genomics, 2010).

SMILES strings stand for the structures. Out of some 1,400 compounds screened, about 380 (27%) were called active.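 Rule for the calls: active = mean inhibition above 50% across duplicate retests at 10 µM; inactive = the rest.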 Some of the results follow.

Usually inhibition stands for the percentage by which the read-out fell short of the control.

This assay in a line: yeast NALP1 reporter signal suppression – S. cerevisiae, luminescence, single concentration, NALP1 inhibitor project, confirmation (AID 488841).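 Note: plate controls were DMSO in galactose medium for no effect and cells in plain SD medium for full effect.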 To be noted: S. cerevisiae NALP1/ASC/Caspase-1 reporter, beta-gal luminescence; at 10 µM; stronger effect = higher value.
With `Cc1ccc2c(c1)c1c3n2CCCNC3CCC1` (configuration not stated), the inhibition was 43.8% (inactive).

As to `COc1ccc(OC)c(NC(=O)c2sc3nc(Cc4ccccc4)cc(C(F)(F)F)c3c2N)c1`, the inhibition is 23.5% (inactive).

Take `COC1=C(N)C(=O)c2nc(-c3nc(C(=O)O)c(C)c(-c4ccc(OC)c(OC)c4O)c3N)ccc2C1=O`: the inhibition was 33.7% (inactive).

In the case of `Cc1cc(N2CCOCC2)ccc1/C=C\[N+](=O)[O-]`, the inhibition is 41.6% (inactive).

`CC(=O)N1CCCc2cc(S(=O)(=O)N3CCc4ccccc4C3)ccc21`: the inhibition is 33.2% (inactive).

Consider `COc1cc(NC(C)CCCN)c2ncccc2c1Oc1ccccc1` (configuration not stated), for which the inhibition is 25.8% (inactive).

Take `CS(=O)(=O)N1N=C(c2ccco2)CC1c1ccc(Cl)cc1` (configuration not stated): the inhibition is 19.9% (inactive).

For the compound `CCOc1ccc(OCCSc2nc3ccccc3o2)cc1`, the inhibition was 42.4% (inactive).

Regarding `Cc1ccc(/C(N)=N/OC(=O)c2cccs2)cc1`, the inhibition was 57.2% (active).

For `O=C(c1ccc2c(Cl)c3c(nc2c1)CCCC3)N1CCN(c2ccc(F)cc2)CC1`, the inhibition was 64.8% (active).

With `Cc1nc(-c2ccccc2)sc1C(=O)CSc1ccccc1`, the inhibition was 42% (inactive).

`O=C(Nc1ccc(F)cc1)c1cccnc1N1CCCCC1`: the inhibition is 34.8% (inactive).

As to `COc1cc(/C=C/C(=O)c2ccc(Cl)s2)cc(OC)c1O`, the inhibition is 50.9% (active).

In the case of `Cc1[nH]n(-c2ccccc2)c(=O)c1C(C[N+](=O)[O-])c1ccc(Cl)cc1` (configuration not stated), the inhibition was 77.5% (active).

On to `COc1ccc2c(c1)C1=NN(/C(C)=C/C(C)=O)C(c3ccc(F)cc3)C1CC2` (configuration not stated), for which the inhibition is 42.4% (inactive).

For the compound `O=C(Nc1cc(Cl)ccc1-n1cncn1)c1ccc([N+](=O)[O-])s1`, the inhibition was 90.7% (active).

As for `Nc1ccccc1-c1nc2ccccc2[nH]1`, the inhibition is 71.9% (active).

For the compound `Cc1cc(C)c([C@@H]2C[C@H]3CN(C4CCCC4)C(=O)[C@]34CCCN24)c(-n2cccn2)c1`, the inhibition is 28.9% (inactive).

On to `COC(=O)c1c(N)c(C#N)c2n1CCCCC2`, for which the inhibition was 21% (inactive).

On to `Cc1ccccc1OCC(=O)Nc1cccc(N(C)S(C)(=O)=O)c1`, for which the inhibition was 18.4% (inactive).

As for `CCOc1ccc(NC(=O)c2csc3c2CCCC3)cc1`, the inhibition was 52.4% (active).

On to `Cc1ccccc1OCC(=O)Nc1sc2c(c1C#N)CCC2`, for which the inhibition was 16.7% (inactive).

Consider `OC(CSc1c(Cl)cccc1Cl)CN1CCN(c2ccccc2F)CC1` (configuration not stated), for which the inhibition is 40.9% (inactive).

Consider `O=C(COC(=O)c1cccs1)Nc1nc(-c2ccccc2)cs1`, for which the inhibition is 34% (inactive).

With `O=S(=O)(Nc1ccc(-n2cccc2)cc1)c1ccc(Cl)cc1Cl`, the inhibition was 52.4% (active).

Regarding `OC(COCc1ccc2c(c1)OCO2)CN1CCN(Cc2ccccc2)CC1` (configuration not stated), the inhibition was 32% (inactive).

As to `O=S(=O)(N1CCCCC1)N1CCN(c2ccc(F)cc2)CC1`, the inhibition was 29.6% (inactive).

For the compound `CCc1ccc(OCC(=O)Nc2ccc(CN3CCCCC3)cc2)cc1`, the inhibition was 48.2% (inactive).

For `CCOC(=O)c1ccc(NC(=O)CSc2nnc(CNc3ccc(C)cc3)n2C)cc1`, the inhibition was 32.1% (inactive).

In the case of `CCCCCCOc1ccc(/C(C)=N/NC2=NCCN2)cc1`, the inhibition was 51.5% (active).

Take `Clc1ccc2c(N/N=C/c3ccccc3Br)ccnc2c1`: the inhibition is 39% (inactive).

Turning to `COC(=O)N/N=C/c1ccc(-c2cccc(Cl)c2)o1`, the inhibition is 68.8% (active).

With `COC(=O)c1ccc(Oc2ccc(S(=O)(=O)N3CCCCC3)cc2N)cc1`, the inhibition was 92.3% (active).

Turning to `COc1cc(OC)c(-c2nnc(-c3ccc(OC)c(OC)c3OC)o2)cc1OC`, the inhibition is 31.9% (inactive).

In the case of `COc1cccc(OCc2ccc(C(=O)NCC3CCCO3)cc2)c1` (configuration not stated), the inhibition was 36.2% (inactive).

In the case of `CCCCCCOc1ccc(-c2ccc(C#N)cn2)cc1`, the inhibition was 34.9% (inactive).

For `CC(C)c1ccc(CN2CCN(C(=O)CCl)CC2)cc1`, the inhibition was 39.5% (inactive).

Regarding `CCCn1nc(NC(=O)c2ccccn2)c2cc3cc(C)ccc3nc21`, the inhibition was 13.2% (inactive).

Take `O=C(COC(=O)CCC1CCCCC1)Nc1ccc(OC(F)F)cc1`: the inhibition is 19.5% (inactive).

`O=S(=O)(Nc1ccncc1Cl)c1ccccc1`: the inhibition was 27.6% (inactive).

For `CCOC(=O)C1CCCCN1Cc1cccc(F)c1` (configuration not stated), the inhibition is 19.9% (inactive).

`Cc1ccc(CN2CCN(/N=C/c3ccc(C(F)(F)F)cc3)CC2)c(C)c1`: the inhibition is 49% (inactive).

With `CC1(C)Cc2c(c(N3CCOCC3)nc3sc4c(NCCN5CCOCC5)nnnc4c23)CS1`, the inhibition is 27.2% (inactive).

As for `Cc1cc(N/N=C/c2ccccc2Cl)nc(NCc2ccccc2)n1`, the inhibition is 43.6% (inactive).

Consider `COc1ccc2[nH]c3c(C)c4ccncc4c(C)c3c2c1`, for which the inhibition is 94.5% (active).

With `Cc1cccc(/C(N)=N/OC(=O)c2ccc3c(c2)OCO3)c1`, the inhibition was 54.1% (active).

On to `COc1cccc(CN(C)CC(=O)Nc2cccc(S(N)(=O)=O)c2)c1OC`, for which the inhibition is 33.9% (inactive).

With `COCCCNCCOc1ccc(C(C)(C)c2ccccc2)cc1`, the inhibition is 57.4% (active).

As to `Oc1c(CN2CCCCC2)cc(Br)c2cccnc12`, the inhibition is 26.2% (inactive).

Consider `O=C(NC1CCCCC1)c1noc2c1CCCCC2`, for which the inhibition was 70.2% (active).

As for `O=c1c(O)c(-c2cccs2)oc2ccccc12`, the inhibition was 78% (active).

`O=C(NCCc1csc(-c2ccccc2)n1)c1ccc(Br)o1`: the inhibition was 57.4% (active).

For `COc1ccc(CN2CC(C(=O)NCCN3CCN(c4ccccc4F)CC3)CC2=O)cc1` (configuration not stated), the inhibition is 32% (inactive).

In the case of `CCN1CCN(c2cc3c(cc2F)c(=O)c(C(=O)O)cn3C2CC2)CC1`, the inhibition is 14.2% (inactive).

Consider `COC(=O)c1cc(=O)n(-c2c(Cl)cc(C(F)(F)F)cc2Cl)[nH]1`, for which the inhibition was 28.1% (inactive).

On to `O=c1oc2ccccc2nc1/C=C(O)/C=C/c1ccc(F)cc1`, for which the inhibition is 33.8% (inactive).

For the compound `COc1ccc(C(=O)NCc2ccccc2)cc1S(=O)(=O)N1CCCc2ccccc21`, the inhibition was 32.7% (inactive).

On to `CCCCCCCCNC(C)C(O)c1ccc(SC(C)C)cc1` (configuration not stated), for which the inhibition is 46.5% (inactive).

For the compound `CCOC(=O)c1ccc(N2CCOCC2)c(NC(=O)COCC(=O)O)c1`, the inhibition was 16.1% (inactive).

Consider `CSC1=N/C(=C\c2cccnc2)C(=O)N1c1ccccc1`, for which the inhibition was 30.7% (inactive).

`N#CC1(C#N)CC(C=O)=C(N)C1(C#N)CC(=O)C12CC3CC(CC(C3)C1)C2` (configuration not stated): the inhibition is 36.1% (inactive).

For `CCOC(=O)c1ccc(NC(=O)CC2Sc3ncnn3C2=O)cc1` (configuration not stated), the inhibition was 70.7% (active).

Take `COc1ccc2oc(=Nc3ccccc3)c(-c3nc4ccccc4[nH]3)cc2c1`: the inhibition was 38% (inactive).

Take `C#CCCCCCCC#CCN(C)C`: the inhibition was 28.6% (inactive).

`Cc1cc2ccccn2c1C(C[N+](=O)[O-])c1ccc(N(C)C)cc1` (configuration not stated): the inhibition is 31.1% (inactive).

In the case of `COC(=O)c1ccccc1SC1CC(=O)N(c2cccc(C)c2)C1=O` (configuration not stated), the inhibition was 34% (inactive).

As to `Nc1[nH]c(=O)ncc1F`, the inhibition is 43.8% (inactive).

As for `CCCCOc1ccccc1NC(=O)c1ccco1`, the inhibition was 34.8% (inactive).

For the compound `Cc1ccc(C(=O)Oc2ccc3c(c2)ncn3C)cc1`, the inhibition was 47.5% (inactive).

For `Cc1nc2c(=O)n(C)c(=O)n(C)c2nc1Cl`, the inhibition was 36.3% (inactive).

As to `COc1cccc(/C=N/NC(=O)CCc2c(C)n[nH]c2C)c1`, the inhibition is 25.8% (inactive).

As for `CCCC(CCC)c1nc2ccncc2[nH]1`, the inhibition was 27.4% (inactive).

As for `CN1c2ccccc2-c2nc3ccccc3n2C1c1cccs1` (configuration not stated), the inhibition was 26.3% (inactive).

Consider `O=C(Nc1ccc(-c2nc3ccccc3s2)cc1)C1=COCCO1`, for which the inhibition was 25.9% (inactive).

Turning to `Clc1ccc(C2=NNC(=NCc3ccc4c(c3)OCO4)SC2)cc1`, the inhibition was 27.9% (inactive).

With `COc1ccccc1CN(Cc1nc2ccccc2c(=O)[nH]1)C(=O)Nc1ccccc1`, the inhibition was 36.4% (inactive).

Consider `O=C(CN1CCc2ccccc2C1)NCc1ccco1`, for which the inhibition is 18.9% (inactive).

In the case of `O=c1ncn(-c2cccc(F)c2)c2ncccc12`, the inhibition is 37.1% (inactive).

For `O=C(CC(O)(C(F)(F)F)C(F)(F)F)Nc1ccc(Cl)c(Cl)c1`, the inhibition was 98.8% (active).

Consider `Cc1cc(C)cc(NS(=O)(=O)c2ccc(NC(=S)Nc3ccccc3)cc2)c1`, for which the inhibition is 26.1% (inactive).

In the case of `CCOC(=O)Nc1ccc2c(C)cc(=O)oc2c1`, the inhibition was 41.3% (inactive).

With `Cc1ccc(C(=O)/C=C/c2cn(CC(O)CN3CCOCC3)c3ccccc23)cc1` (configuration not stated), the inhibition is 39.7% (inactive).

Turning to `CC(C)C(C(=O)O)N1C(=O)/C(=C/c2cccn2C)SC1=S` (configuration not stated), the inhibition is 42.4% (inactive).

Turning to `Cc1ccc2nc(N(CCCN(C)C)C(=O)CCc3ccccc3)sc2c1`, the inhibition was 46.8% (inactive).

Turning to `Cc1cc(Cl)c(OCCCCN2CCOCC2)c(Br)c1`, the inhibition was 40.9% (inactive).

For the compound `N/C(Cc1cccs1)=N\OC(=O)COc1ccccc1Cl`, the inhibition is 45.7% (inactive).

As to `Cc1cs/c(=N\N=C\c2ccccc2)n1Cc1ccco1`, the inhibition was 32.1% (inactive).

For the compound `CCOC(=O)c1c(C(F)(F)C(F)(F)C(F)(F)C(F)(F)F)n[nH]c1C`, the inhibition was 30% (inactive).

With `O=C(NCc1ccc(F)cc1)c1cc(-c2ccco2)on1`, the inhibition was 33% (inactive).

Take `O=C(Nc1nccs1)c1sc2ccccc2c1Cl`: the inhibition is 61.4% (active).

Turning to `O=C(NCCN1C(=O)S/C(=C\c2cccnc2)C1=O)c1cccc(OC(F)F)c1`, the inhibition was 39.6% (inactive).

On to `CCCCN(Cc1ccccc1)C(=O)C1CCN(Cc2sccc2C)CC1`, for which the inhibition is 40.8% (inactive).

For `Nc1ccc(C(=O)Nc2nc3ccccc3s2)cc1`, the inhibition is 69.7% (active).

`CCCCCOc1ccc(Br)cc1CSC(=N)N`: the inhibition was 57.2% (active).

With `Oc1ccc2ccccc2c1CN1CCN(c2ccccc2)CC1`, the inhibition is 33.5% (inactive).

`C=CCNC(=O)/C(C#N)=C/c1c(C)nn(-c2ccccc2)c1Cl`: the inhibition is 60.3% (active).

In the case of `Nc1ccc(C(=O)c2cccs2)cc1`, the inhibition was 44% (inactive).

As for `CCCNC(=O)c1nnsc1S(=O)c1ccc(Cl)cc1` (configuration not stated), the inhibition is 99.3% (active).

For the compound `O=C(Nc1ccc2nc3n(c(=O)c2c1)CCCC3)c1cc([N+](=O)[O-])ccc1F`, the inhibition was 64.8% (active).

As for `Cc1ccc(-c2cc(NC(=O)CSc3n[nH]c(N)n3)n(-c3ccccc3)n2)cc1`, the inhibition was 24.2% (inactive).

On to `O=[N+]([O-])c1ccc2nc(-c3ccccn3)[nH]c2c1`, for which the inhibition was 47.6% (inactive).

For the compound `Cc1ccc2sc(N(CCCN(C)C)C(=O)CCS(=O)(=O)c3ccccc3)nc2c1C`, the inhibition was 88.8% (active).
